# From PubChem BioAssay (EPA / NIEHS)
# Activity calls are given as the source filed them. Rule for the calls: active = hit-call score of the fitted dose curve at least 0.9, where 1 is the maximum; inactive = score below 0.9.
# How the values were obtained:
# [1] = molecular target: Bile acid receptor (Homo sapiens) (UniProt Q96RI1); assay: ATG_IR1_CIS: Attagene CIS-FACTORIAL HepG2 Assay for human Nuclear Receptor Subfamily 1 Group H Member 4 (NR1H4), IR1 submotif (AID 2282946); conditions: IR1 reporter transcription, actives raise or lower the signal
# Bile acid receptor (Homo sapiens), sequence (Q96RI1 whole entry, looked up): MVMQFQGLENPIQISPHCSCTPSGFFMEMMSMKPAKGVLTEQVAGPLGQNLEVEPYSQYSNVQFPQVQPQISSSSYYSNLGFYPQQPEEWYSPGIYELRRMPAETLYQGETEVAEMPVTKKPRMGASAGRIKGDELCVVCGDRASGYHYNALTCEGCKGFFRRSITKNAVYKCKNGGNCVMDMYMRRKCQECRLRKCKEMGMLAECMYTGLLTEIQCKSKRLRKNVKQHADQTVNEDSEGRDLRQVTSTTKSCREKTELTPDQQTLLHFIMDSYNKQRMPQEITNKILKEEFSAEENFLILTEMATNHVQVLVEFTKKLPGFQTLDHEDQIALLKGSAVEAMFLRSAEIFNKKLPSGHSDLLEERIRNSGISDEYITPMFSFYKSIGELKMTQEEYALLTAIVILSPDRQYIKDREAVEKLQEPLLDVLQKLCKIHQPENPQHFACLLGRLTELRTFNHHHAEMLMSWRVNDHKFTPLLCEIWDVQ
# Method in brief: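 Readout: reporter transcript levels by RT-PCR with fluorescent capillary electrophoresis, from HepG2 cells transiently transfected with multiplexed cis-regulated reporters and dosed 24 h. Gain- or loss-of-signal fitted versus DMSO negative control.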
# [2] = ATG_GRE_CIS: Attagene CIS-FACTORIAL HepG2 Assay for human Glucocorticoid Response Elements (GRE) (AID 2282947); conditions: HepG2 GRE cis-reporter, Attagene multiplex mRNA; actives raise or lower the signal
# Method in brief: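 HepG2, transient cis-reporter transfection, 24 h. Reporter mRNA: RT-PCR then CE, fluorescence. Fit both directions vs DMSO.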
# [3] = ATG_ISRE_CIS: Attagene CIS-FACTORIAL HepG2 Assay for human Interferon Regulatory Factor 1 (IRF1) binding to an Interferon-Stimulated Response Element (ISRE) (AID 2282948); conditions: HepG2 ISRE cis-reporter (Attagene), mRNA transcription readout; actives raise or lower the signal
# Method in brief: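 Uses HepG2 liver cells transfected with cis-regulated reporters and measures mRNA 24 h post-dosing through RT-PCR, primer-extension labelling and capillary electrophoresis, with DMSO as negative control.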
# [4] = ATG_M_32_CIS: Attagene CIS-FACTORIAL HepG2 Assay for M32 Transcription Factor (Internal Marker) (AID 2282949); conditions: HepG2 Attagene cis-factorial M32 reporter, mRNA; actives raise or lower the signal;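 note: background control marker of the multiplexed CIS panel rather than a real target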
# Method in brief: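 Transient MRTU transfection of HepG2; 24 h compound treatment; TriZol RNA, oligo(dT) RT, reporter PCR, 6-FAM primer extension, HpaI cut, CE. Gain/loss of signal vs DMSO.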
# [5] = ATG_M_06_CIS: Attagene CIS-FACTORIAL HepG2 Assay for M06 Transcription Factor (Internal Marker) (AID 2282950); conditions: HepG2 Attagene CIS-FACTORIAL M06 internal marker reporter; actives raise or lower the signal
# Method in brief: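 Steps: transfect HepG2 with multiplexed cis-element reporter constructs; dose chemical 24 h; extract RNA with DNase treatment; reverse-transcribe, PCR-amplify, 6-FAM label, HpaI digest; separate fragments by capillary electrophoresis. Activity fitted both directions versus DMSO.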
# [6] = molecular target: Hypoxia-inducible factor 1-alpha (Homo sapiens) (UniProt Q16665); assay: ATG_HIF1a_CIS: Attagene CIS-FACTORIAL HepG2 Assay for human Hypoxia Inducible Factor 1 (HIF1A) (AID 2282951); conditions: HepG2 Attagene cis-factorial HIF1a reporter transcription; actives raise or lower the signal
# Hypoxia-inducible factor 1-alpha (Homo sapiens), sequence (Q16665 whole entry, looked up): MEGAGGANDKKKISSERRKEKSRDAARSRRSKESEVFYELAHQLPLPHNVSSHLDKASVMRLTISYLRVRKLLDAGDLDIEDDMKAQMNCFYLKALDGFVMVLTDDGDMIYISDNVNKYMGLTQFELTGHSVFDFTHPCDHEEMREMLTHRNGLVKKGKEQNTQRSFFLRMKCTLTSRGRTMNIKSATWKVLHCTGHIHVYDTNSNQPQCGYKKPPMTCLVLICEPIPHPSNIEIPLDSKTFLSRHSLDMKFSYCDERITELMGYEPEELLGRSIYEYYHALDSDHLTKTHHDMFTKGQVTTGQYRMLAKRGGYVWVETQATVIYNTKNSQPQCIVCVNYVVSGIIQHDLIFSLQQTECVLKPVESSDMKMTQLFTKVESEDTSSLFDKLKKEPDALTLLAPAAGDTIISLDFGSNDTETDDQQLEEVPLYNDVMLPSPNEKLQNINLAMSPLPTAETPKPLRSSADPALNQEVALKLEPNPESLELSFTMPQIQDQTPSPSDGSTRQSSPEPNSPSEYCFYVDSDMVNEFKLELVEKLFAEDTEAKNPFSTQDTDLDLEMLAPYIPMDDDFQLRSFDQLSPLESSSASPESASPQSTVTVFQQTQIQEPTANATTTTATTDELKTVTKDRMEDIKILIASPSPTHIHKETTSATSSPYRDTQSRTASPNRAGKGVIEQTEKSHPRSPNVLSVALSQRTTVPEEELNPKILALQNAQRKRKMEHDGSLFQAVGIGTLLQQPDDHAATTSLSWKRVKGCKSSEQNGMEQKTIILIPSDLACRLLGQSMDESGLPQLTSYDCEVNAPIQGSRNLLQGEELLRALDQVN
# Method in brief: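 HepG2 cells transiently transfected with multiple cis-regulated reporter transcription units measure endogenous transcription factor activity. After 24 h exposure, reporter mRNA is quantified by RT-PCR with 6-FAM labelling, HpaI digestion and capillary electrophoresis. Bidirectional fitting against DMSO.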
# [7] = molecular target: Hepatocyte nuclear factor 6 (Homo sapiens) (UniProt Q9UBC0); assay: ATG_HNF6_CIS: Attagene CIS-FACTORIAL HepG2 Assay for human Hepatocyte Nuclear Factor 6 (HNF6) (AID 2282952); conditions: HepG2 Attagene cis-factorial HNF6 reporter transcription; actives raise or lower the signal
# Hepatocyte nuclear factor 6 (Homo sapiens), sequence (Q9UBC0 whole entry, looked up): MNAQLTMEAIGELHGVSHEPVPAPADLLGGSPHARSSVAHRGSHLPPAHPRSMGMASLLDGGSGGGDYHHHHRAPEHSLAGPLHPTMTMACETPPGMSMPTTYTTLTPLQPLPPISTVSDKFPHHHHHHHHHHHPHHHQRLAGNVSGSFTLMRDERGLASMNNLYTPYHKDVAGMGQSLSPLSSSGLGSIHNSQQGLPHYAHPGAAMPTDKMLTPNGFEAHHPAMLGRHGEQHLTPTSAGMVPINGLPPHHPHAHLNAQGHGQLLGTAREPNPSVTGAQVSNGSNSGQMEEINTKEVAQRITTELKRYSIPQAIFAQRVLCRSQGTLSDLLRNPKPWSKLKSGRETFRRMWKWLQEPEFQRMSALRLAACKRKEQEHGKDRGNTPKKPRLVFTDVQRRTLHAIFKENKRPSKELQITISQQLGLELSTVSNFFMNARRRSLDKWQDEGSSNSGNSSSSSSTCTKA
# Method in brief: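 Endogenous factor activity read in transiently transfected HepG2 via promoter-regulated reporter transcripts. RNA harvested 24 h post-dosing, reverse-transcribed, PCR-amplified, FAM-labelled, HpaI-digested and resolved by capillary electrophoresis; fitted in both directions against DMSO.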
# [8] = molecular target: Heat shock factor protein 1 (Homo sapiens) (UniProt Q00613); assay: ATG_HSE_CIS: Attagene CIS-FACTORIAL HepG2 Assay for human Heat Shock Transcription Factor 1 (HSE) (AID 2282953); conditions: HepG2 HSE cis-reporter, Attagene RNA transcription; actives raise or lower the signal
# Heat shock factor protein 1 (Homo sapiens), sequence (Q00613 whole entry, looked up, the tested form may be a part): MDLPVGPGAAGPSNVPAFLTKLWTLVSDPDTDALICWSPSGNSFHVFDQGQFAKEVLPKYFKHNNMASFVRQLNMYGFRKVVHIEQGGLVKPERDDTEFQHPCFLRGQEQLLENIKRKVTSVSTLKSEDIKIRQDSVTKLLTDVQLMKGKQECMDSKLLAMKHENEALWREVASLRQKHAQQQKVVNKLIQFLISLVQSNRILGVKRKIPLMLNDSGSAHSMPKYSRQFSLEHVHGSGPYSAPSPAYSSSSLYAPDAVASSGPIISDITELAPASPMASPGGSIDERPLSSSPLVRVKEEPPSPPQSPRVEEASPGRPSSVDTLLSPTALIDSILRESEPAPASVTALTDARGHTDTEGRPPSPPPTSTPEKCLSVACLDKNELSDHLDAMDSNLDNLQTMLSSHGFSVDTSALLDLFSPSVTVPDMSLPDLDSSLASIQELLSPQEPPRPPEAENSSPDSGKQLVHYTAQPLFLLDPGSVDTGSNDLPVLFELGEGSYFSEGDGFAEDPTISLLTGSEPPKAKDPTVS
# Method in brief: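 Cells were transfected with cis-element-driven reporter constructs, dosed for 24 h, then total RNA was reverse-transcribed and reporter cDNA amplified, FAM-labelled and digested with HpaI. Fragments were resolved by capillary electrophoresis; gain or loss was fitted against DMSO.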
# [9] = ATG_MRE_CIS: Attagene CIS-FACTORIAL HepG2 Assay for human Metal Responsive Element (MRE) (AID 2282954); conditions: HepG2 MRE cis-reporter transcription, Attagene multiplex; actives raise or lower the signal
# Method in brief: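 Readout: capillary electrophoresis of 6-FAM-labelled, HpaI-digested RT-PCR reporter products. System: HepG2 cells carrying transient multiplexed cis reporters, dosed 24 h. Analysis: bidirectional fit, DMSO baseline.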
SMILES,outcome [1],outcome [2],outcome [3],outcome [4],outcome [5],outcome [6],outcome [7],AC50 [8],outcome [9],outcome [8],AC50 [6],AC50 [3],AC50 [1],AC50 [2],AC50 [7],AC50 [9]
O=C(Cl)c1ccc(Cl)cc1Cl,inactive,inactive,inactive,inactive,inactive,inactive,inactive,163 µM (active),inactive,,,,,,,
NCC(F)(F)C(F)(F)C(F)(F)C(F)(F)C(F)(F)C(F)(F)C(F)(F)C(F)(F)F,inactive,inactive,inactive,inactive,inactive,inactive,inactive,,inactive,inactive,,,,,,
CNS(=O)(=O)C(F)(F)C(F)(F)C(F)(F)C(F)(F)C(F)(F)C(F)(F)C(F)(F)C(F)(F)F,inactive,inactive,inactive,inactive,inactive,,inactive,,inactive,inactive,24.4 µM (active),,,,,
FC(F)(F)C(F)(F)C(F)(F)C(F)(F)C(F)(F)C(F)(F)C(F)(F)CCI,inactive,inactive,inactive,inactive,inactive,inactive,inactive,,inactive,inactive,,,,,,
O=C1C=CC(=O)N1c1ccccc1,inactive,inactive,inactive,inactive,inactive,inactive,inactive,,inactive,inactive,,,,,,
C[C@]12CC[C@H]3C(=CCc4cc(O)ccc43)[C@@H]1CCC2=O,,inactive,inactive,inactive,inactive,inactive,inactive,,inactive,inactive,,,,,,
CN(N=O)C(=O)N[C@@H]1[C@@H](O)[C@H](O)[C@@H](CO)O[C@@H]1O,inactive,inactive,inactive,inactive,inactive,inactive,inactive,,inactive,inactive,,,,,,
CCN(CC)c1ccc2c(c1)Oc1cc(N(CC)CC)ccc1C21OC(=O)c2ccccc21,inactive,inactive,,inactive,inactive,inactive,inactive,,inactive,inactive,,55.3 µM (active),,,,
O=C(O)CCC(F)(F)C(F)(F)C(F)(F)C(F)(F)C(F)(F)C(F)(F)C(F)(F)F,inactive,inactive,,inactive,inactive,inactive,inactive,,inactive,inactive,,150 µM (active),,,,
C[Si](Cl)(Cl)CCC(F)(F)C(F)(F)C(F)(F)C(F)(F)C(F)(F)C(F)(F)F,inactive,inactive,inactive,inactive,inactive,inactive,inactive,,inactive,inactive,,,,,,
COC(F)(C(F)F)C(F)(F)F (configuration not stated),inactive,inactive,inactive,inactive,inactive,inactive,inactive,,inactive,inactive,,,,,,
O=S(=O)(O)c1ccc(Cl)cc1,,inactive,inactive,inactive,inactive,inactive,inactive,,inactive,inactive,,,,,,
CCCCCCCCCCCCCCCCC,,inactive,inactive,inactive,inactive,inactive,inactive,,inactive,inactive,,,,,,
CC(C)C(=O)OCc1ccccc1,,inactive,inactive,inactive,inactive,inactive,inactive,,,inactive,,,,,,
CC(=O)c1ccccc1N,,inactive,inactive,inactive,inactive,inactive,inactive,,inactive,inactive,,,,,,
CC(C)(C)c1cc(Cc2cc(C(C)(C)C)c(O)c(C(C)(C)C)c2)cc(C(C)(C)C)c1O,,inactive,inactive,inactive,inactive,inactive,inactive,,inactive,inactive,,,,,,
FC(F)(F)C(F)(F)C(F)(F)C(F)(F)C(F)(F)C(F)(F)CC[Si](Cl)(Cl)Cl,,inactive,inactive,inactive,inactive,inactive,inactive,,inactive,inactive,,,,,,
C=C(C)C(=O)OCC(F)(F)C(F)(F)C(F)(F)C(F)F,inactive,inactive,inactive,inactive,inactive,inactive,inactive,,inactive,inactive,,,,,,
C[Si](C)O[Si](C)C,inactive,inactive,inactive,inactive,inactive,inactive,inactive,,inactive,inactive,,,,,,
NCC(F)(F)C(F)(F)C(F)(F)C(F)(F)C(F)(F)C(F)(F)F,inactive,inactive,inactive,inactive,inactive,inactive,inactive,,,inactive,,,,,,
Cc1ccc(O)c(-n2nc3ccccc3n2)c1,inactive,inactive,inactive,inactive,inactive,inactive,inactive,,inactive,inactive,,,,,,
O=c1cccc[nH]1,,inactive,inactive,inactive,inactive,inactive,inactive,,inactive,inactive,,,,,,
OCC(O)CC(F)(F)C(F)(F)C(F)(F)C(F)(F)F (configuration not stated),,inactive,inactive,inactive,inactive,inactive,inactive,,,inactive,,,,,,
OCCCCC(F)(F)C(F)(F)C(F)(F)C(F)(F)F,,inactive,inactive,inactive,inactive,inactive,inactive,,inactive,inactive,,,,,,
CN(C)C(C)(C)CO,inactive,inactive,inactive,inactive,inactive,inactive,inactive,,inactive,inactive,,,,,,
Cc1ccc(S(=O)(=O)C(I)I)cc1,,,,inactive,inactive,inactive,,10.4 µM (active),,,,4.8 µM (active),42.7 µM (active),3.45 µM (active),33.4 µM (active),8.81 µM (active)
Cc1cnccn1,inactive,inactive,inactive,inactive,inactive,inactive,inactive,,inactive,inactive,,,,,,
Oc1ccc(C2(c3ccc(O)c(C4CCCCC4)c3)CCCCC2)cc1C1CCCCC1,,,,inactive,inactive,inactive,inactive,8.18 µM (active),,,,55.9 µM (active),,33.4 µM (active),,11.1 µM (active)
CCN=C1C=CC(=C(c2ccc(N(CC)CC)cc2)c2ccc(N(CC)CC)cc2)c2ccccc21,,inactive,,inactive,inactive,,inactive,1.01 µM (active),,,1.1 µM (active),0.916 µM (active),0.911 µM (active),,,1.03 µM (active)
